Assay results from PubChem BioAssay (NCI).
Several values for one entry are separate records, joined by “and”; a condition that tells them apart may be missing. Equal entries are not always repeated. This is part of a sample that, as a whole, favours compounds with a hit. Of some 83,000 tested, about 20% had one in any assay.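 Step 1: grow cells in 96-well plates. Step 2: add test compound at a single concentration. Step 3: incubate 48 h. Step 4: record percent growth.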 Activity calls are given as the source filed them. How the source made its calls: active means growth percent below 10; inactive means the rest.

Experiments:
Test in all cases: NCI-60 one-dose screen, 48 h (100 = growth as untreated, 0 = no growth, -100 = all killed)
Details in all cases: 10 µM unless noted
SR leukemia = tested on: SR leukemia
RPMI-8226 leukemia = tested on: RPMI-8226 leukemia
OVCAR-8 ovarian = tested on: OVCAR-8 ovarian
OVCAR-5 ovarian = tested on: OVCAR-5 ovarian
SK-OV-3 ovarian = tested on: SK-OV-3 ovarian
IGROV1 ovarian = tested on: IGROV1 ovarian
OVCAR-3 ovarian = tested on: OVCAR-3 ovarian
HS 578T breast = tested on: HS 578T breast
NCI/ADR-RES ovarian = tested on: NCI/ADR-RES ovarian
OVCAR-4 ovarian = tested on: OVCAR-4 ovarian

SMILES	growth (SR leukemia)	growth (RPMI-8226 leukemia)	growth (OVCAR-8 ovarian)	growth (OVCAR-5 ovarian)	growth (SK-OV-3 ovarian)	growth (IGROV1 ovarian)	growth (OVCAR-3 ovarian)	growth (HS 578T breast)	growth (NCI/ADR-RES ovarian)	growth (OVCAR-4 ovarian)
CC(C)NCC(O)c1ccc(O)c(O)c1 (configuration not stated)	87.9% (inactive) and 95.3% (inactive)	96.6% (inactive) and 99.6% (inactive)	94.8% (inactive) and 131% (inactive) and 91.7% (inactive)	89.2% (inactive) and 92.6% (inactive) and 86.9% (inactive)	95.5% (inactive) and 94.9% (inactive) and 102% (inactive)	96.4% (inactive) and 101% (inactive)	113% (inactive) and 102% (inactive) and 108% (inactive)	112% (inactive) and 96.6% (inactive) and 109% (inactive)	96.3% (inactive) and 102% (inactive) and 93.8% (inactive)	
Fc1ccc([I+]c2ccc(F)cc2)cc1	38.6% (inactive)	41.7% (inactive)	46.1% (inactive)	92.9% (inactive)	68.4% (inactive)	62.4% (inactive)	64.9% (inactive)	86.2% (inactive)	98.8% (inactive)	
Cc1cc2ccccc2cn1	109% (inactive)	100% (inactive) and 114% (inactive)	102% (inactive)	107% (inactive)	108% (inactive) and 103% (inactive)		112% (inactive) and 111% (inactive)	113% (inactive) and 144% (inactive)	103% (inactive) and 118% (inactive)	108% (inactive) and 90.4% (inactive)
OCC1OC(O)C(O)C(O)C1O (configuration not stated)	106% (inactive)	110% (inactive)	108% (inactive)	106% (inactive)	109% (inactive)	126% (inactive)	120% (inactive)	116% (inactive)	101% (inactive)	103% (inactive)
CN(C)CC1CCCCCC(CN(C)C)C1=O (configuration not stated)	5.93% (active)	13.1% (inactive)	80.3% (inactive)	146% (inactive)	107% (inactive)	34.2% (inactive)	-12.7% (active)	85.8% (inactive)	88.3% (inactive)	
Nc1ccc2c(O)cc(S(=O)(=O)O)cc2c1	86.3% (inactive)	85% (inactive)	105% (inactive) and 97.8% (inactive)	103% (inactive)	96.1% (inactive) and 96.6% (inactive)	130% (inactive) and 86.1% (inactive)	126% (inactive) and 105% (inactive)	96.3% (inactive)	105% (inactive)	93.5% (inactive)
Oc1ccc(Cc2ccccc2Cl)c(O)c1	95.7% (inactive)	87.5% (inactive)	104% (inactive)	97.3% (inactive)	104% (inactive)			94.4% (inactive)	91.5% (inactive)	93.6% (inactive)
O=C1C=C(Nc2ccccc2)c2ccccc2C1=O	84.5% (inactive)	52.7% (inactive) and 87.3% (inactive)	31.7% (inactive) and 94.3% (inactive)	90.2% (inactive) and 109% (inactive)	108% (inactive) and 90.9% (inactive)		6.63% (active) and 35.4% (inactive)	94.8% (inactive) and 88.6% (inactive)	25.1% (inactive) and 91.4% (inactive)	44.4% (inactive) and 82.5% (inactive)
Cc1ccc(=O)[nH]n1	98.9% (inactive) and 93% (inactive)	108% (inactive)	100% (inactive) and 102% (inactive)	115% (inactive) and 98.4% (inactive)	111% (inactive) and 112% (inactive)	106% (inactive)	106% (inactive) and 107% (inactive)	105% (inactive) and 93.7% (inactive)	103% (inactive)	
NC(=O)NCCCC(N)C(=O)O (configuration not stated)	84% (inactive)	96.5% (inactive)	98% (inactive)	113% (inactive)	100% (inactive)	91.5% (inactive)	106% (inactive)	106% (inactive)	102% (inactive)	112% (inactive)
Brc1ccc(SSc2ccc(Br)cc2)cc1	57.8% (inactive)	35.6% (inactive)	83.9% (inactive)	90.8% (inactive)	110% (inactive)	29.3% (inactive)	85.4% (inactive)	96.9% (inactive)	66.2% (inactive)	91.2% (inactive)
